Screening data deposited in PubChem BioAssay by National Center for Advancing Translational Sciences (NCATS).
JMJD2A Tudor: inhibitors of human JMJD2A Tudor domain. AID 504339. 4.4% of 390,000 active. Potency, µM (series often up to 114 µM), without a hit: at the highest dose activity change, negative = inhibition, hits mostly inhibitors. AlphaScreen JMJD2A-Tudor / H3K4me3 peptide binding. O75164; note: % is set by controls: 0 for no effect and ±100 for the full control effect; nearly all actives have a fitted effect of over 50% in size
Sfp inh: blocks B. subtilis Sfp PPTase activity. Potency, µM, without a hit: largest response in the series, negative = inhibition, hits mostly inhibitors. Q9F4F7. AID 1490. 3.5% of 310,000 active. Biochemical Sfp PPTase activity, qHTS;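 note: the enzyme is Sfp with the accession as filed and its product quenches rhodamine fluorescence; 0% = enzyme reaction without inhibitor and -100% = no enzyme wells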
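Fluorescence-quenching assay: 15 nM Sfp-PPTase preincubated 15 min at room temperature with compound, then 5 uM rhodamine-CoA and 12.5 uM BHQ-2-labelled YbbR peptide added. Fluorescence (ex 525/em 598 nm) read at start and after 30 min; difference gives rate.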
L3MBTL1 inh-1: blocks human L3MBTL1. Potency, µM (top dose mostly 57.1 µM), without a hit: at the top dose activity, negative = inhibition, most hits filed as inhibitors. 0.66% of 230,000 active. AID 485360. Q9Y468. AlphaScreen L3MBTL1–H3K9me1 peptide binding; note: % is set by controls: 0 for no effect and ±100 for the full control effect; nearly all actives have a fitted effect of over 60% in size
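L3MBTL1 (50 nM) pre-complexed 30 min with biotinylated H3(1-15)K9me1 peptide (75 nM), then compounds added for 30 min at room temperature; AlphaScreen streptavidin donor/nickel chelate acceptor beads (10 ug/mL final) read after 30 min dark incubation.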
HP1b binding inh: blocks HP1-beta chromodomain binding to methylated histone tails; Potency, µM (series often up to 114 µM), without a hit: at the top dose activity change, negative = inhibition, usual class: inhibitors; AlphaScreen HP1-beta / biotin-H3K9me3 peptide binding; P83916; 0.56% of 390,000 active; note: nearly all actives have a fitted effect of over 70% in size
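Compound inhibition of the preformed complex between 50 nM HP1-beta and 50 nM biotinylated H3K9me3 peptide was read by AlphaScreen. Buffer was PBS pH 7.4 with 0.01% Tween-20. Incubations ran 30 min at room temperature, with 10 ug/mL donor/acceptor beads.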
G9a block: inhibitors of human histone lysine methyltransferase G9a; Q96KQ7; G9a H3K9 monomethylation, AlphaScreen, 2 h; Potency, µM (doses to about 102 µM), for inactives: at the top dose activity, negative = inhibition, actives largely listed as inhibitors; 8.8% of 350,000 active; AID 504332; note: % is set by controls: 0 for no effect and ±100 for the full control effect; nearly all actives have a fitted effect of over 75% in size
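AlphaScreen detection with an anti-monomethyl H3K9 antibody quantified product after a 2 h room-temperature reaction containing 500 nM biotinylated H3K9 peptide, 20 µM SAM and 20 nM enzyme, which had been preincubated 15 min with compound.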
BAZ2B inh: inhibitors of human BAZ2B bromodomain; Potency, µM (titrated, usually from 114 µM), inactives show at the top dose activity change, negative = inhibition, actives largely listed as inhibitors; 4.4% of 360,000 active; AlphaScreen BAZ2B-H3K14Ac peptide displacement; AID 504333; Q9UIF8; note: % is set by controls: 0 for no effect and ±100 for the full control effect; nearly all actives have a fitted effect of over 60% in size
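Inhibition is scored as reduced AlphaScreen emission. The BAZ2B/b-H3(5-23)K14Ac complex (50 nM each) in PBS pH 7.4, 0.01% Tween-20 meets compound (up to 110 uM) for 30 min at RT before bead addition.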
L3MBTL1 inh-2: validation of human L3MBTL1 methyl-lysine binding inhibitors; 91% of 500 active; shares compounds with L3MBTL1 inh-1; Potency, µM, most hits filed as inhibitors; L3MBTL1 methyl-lysine binding inhibition, biochemical qHTS; AID 540279; note: nearly all actives have a fitted effect of over 70% in size
L3MBTL1 ctr: counter-screen for L3MBTL1 inhibitors: AlphaScreen signal interference. shares compounds with L3MBTL1 inh-1. AlphaScreen counterscreen, signal inhibition. Potency, µM (highest dose often 57.1 µM), inactives show at the highest dose activity change, negative = inhibition, actives largely listed as inhibitors. 500 tested, under 10 active; note: 0% is about no effect
An asterisk follows results filed as active; u = inconclusive; x = no result shown; [ ] = remark or other dose. In the library only some 12% were active in any assay of this set; here they are far more common. Calls come from the whole dose curve; as a rule, active = well fitted curve in the direction sought with a large enough effect; inconclusive = small, poorly fitted or top-dose-only effect, or another doubt; inactive = no such curve, though single readings can be large; an effect the other way counts as inactive or inconclusive. Potency is the fitted concentration of half-maximal effect.

SMILES	JMJD2A Tudor	Sfp inh	L3MBTL1 inh-1	HP1b binding inh	G9a block	BAZ2B inh	L3MBTL1 inh-2	L3MBTL1 ctr
Cc1ccc(C(C)C)cc1OCCCCN1CCCC1	18µM*	u	28µM*	u	10µM*	50µM*	19*	6%
Cc1ccnc2nc(C(=O)Nc3nc(-c4ccccn4)cs3)nn12	22µM*	14%	14µM*	59%	20%[12.7 µM]	3.2µM*	4.2*	u
Cc1ccc(C)c(NS(=O)(=O)c2ccc3[nH]c(=O)oc3c2)c1	-28%	4%	32µM*	-10%	45µM*	79µM*	27*	13%
O=C(c1cccc(Cl)c1)N1CCC(N2CCC(C(=O)N3CCCC3)CC2)CC1	3%	13%	x	29%	76%[59 µM]	-9%	x	x
Cc1ccc(-c2ccc(=O)n(CC(=O)NCCC(C)C)n2)cc1	-14%	12%	x	27%	12%	10%	x	x
Cc1ccc(S(=O)(=O)Nc2ccc3c(c2)C(=O)N([C@H](C)CO)C[C@H](C)[C@@H](CN(C)C(=O)Nc2ccc(C(F)(F)F)cc2)O3)cc1	-21%	x	4%	19%	x	x	x	x
CN(C)N=Nc1nc2c(c(=O)n(C)c(=O)n2C)n1C	-16%	14%	4%	35%	u	-1%	x	x
COc1ccc2c(CC(=O)NCc3ccc4c(c3)OCO4)coc2c1	40µM*	11%	25µM*	-19%	u	50µM*	27*	0%
CCOc1ccccc1CNCc1c(C(=O)O)c(C)n(Cc2ccc(Cl)cc2)c1C	-10%	x	x	9%	9%[59 µM]	-21%	x	x
O=C(O)c1cc(-c2ccc(/C=C3\NC(=O)N(c4ccccc4)C3=O)o2)ccc1Cl	56µM*	79µM*	20µM*	-4%	45µM*	79µM*	3*	3%
COc1cccc(C2=Nn3c(nnc3-c3ccc(OC)c(OC)c3)SC2)c1	-11%	0%	x	x	x	x	x	x
CC(=O)c1ccccc1Oc1cc(NN2CCCCC2)c([N+](=O)[O-])cc1[N+](=O)[O-]	u	5%	20µM*	9%	28µM*	32µM*	27*	u
CCN1C(=O)/C(=C\N2CCCc3ccccc32)SC1=S	-5%	-10%	x	81%	-2%[12.7 µM]	1%	x	x
CCOc1ccc(CCNC(=O)Cc2ccc(NC(=O)N3CCSc4ncccc43)cc2)cc1	-8%	x	x	41%	4%[59 µM]	-11%	x	x
O=C(Cn1ncc2c3ccccc3n(Cc3ccc(Cl)cc3)c2c1=O)NC1CCCCCC1	-6%	x	x	23%	4%[59 µM]	-1%	x	x
Nc1nc2nc(-c3ccccc3)cc(=O)n2[nH]1	u	14%	x	15%	3%[59 µM]	-16%	x	x
Cc1ccc(S(=O)(=O)N(C(=O)c2ccncc2)c2ccc(OC(=O)c3ccncc3)cc2)cc1	-25%	10%	5%	35%	u	-31%	x	x
O=C(CSc1nc(-c2ccccc2)nc2ccc(F)cc12)Nc1ccc(C(=O)O)cc1	35µM*	-3%	40µM*	11%	45µM*	50µM*	u	u
OCC[C@H]1C[C@H](O)[C@@H](O)[C@]2(OCc3ccccc32)O1	-2%	x	4%	47%	1%[2.33 µM]	13%	x	x
COC(=O)C1=C(O)/C(=C\c2sccc2C)N=C1C	-4%	5%	3%	12%	17%	-22%	x	x
CNC(=O)COC(=O)c1cc(-c2ccco2)nc2ccccc12	20µM*	28µM*	28µM*	45µM*	10µM*	50µM*	3.4*	2%
O=C(O)c1cc(-c2ccco2)nc2cc3ccccc3cc12	u	11µM*	10µM*	3%	11µM*	56µM*	0.84*	-19%
CCOC(=O)c1c(-c2ccco2)csc1NC(=O)COC(=O)c1cnc(C)cn1	u	x	32µM*	u	6%[0.501 µM]	50µM*	24*	0%
N#CC(=C=[N-])c1nc2ccccc2nc1-[n+]1ccccc1	-19%[57.1 µM]	5%	-4%	-17%	u	-17%	x	x
Cc1cc(C(=O)OCC(=O)NCCc2ccccc2)c2ccccc2n1	-18%	x	4%	21%	19%[59 µM]	-2%	x	x
SMILES	JMJD2A Tudor	Sfp inh	L3MBTL1 inh-1	HP1b binding inh	G9a block	BAZ2B inh	L3MBTL1 inh-2	L3MBTL1 ctr
O=C(O)C1C2C=CC(O2)C1C(=O)NCCC1=CCCCC1 (stereo not drawn)	-32%	3%	18µM*	42%	u	3%	3.8*	2%
O=C1C=C(O)CC(c2ccco2)C1 (stereo not drawn)	56µM*	14%	14µM*	-34%	u	u	3*	-20%
CCNC(=S)N/N=C/c1ccc(F)cc1	x	-1%	0%	x	28%	-22%	x	x
O=c1c2c3c(sc2[nH]c(=S)n1Cc1ccco1)CCC3	-16%[11.4 µM]	50µM*	25µM*	2%	14µM*	45µM*	11*	28%
CC(C)CNC(=O)C(=O)NCCC1CCCCN1S(=O)(=O)c1cccs1 (stereo not drawn)	-6%	x	3%	21%	-3%	-6%	x	x
CC1CCC2(CC1)NC(=O)N(CC(=O)Nc1sc3c(c1C(N)=O)CCC3)C2=O (stereo not drawn)	u	u	28µM*	7%	50µM*	50µM*	3.8*	6%
O=C(CSc1cccc2cccnc12)Nc1ccc(S(=O)(=O)N2CCOCC2)cc1	-11%	-28%	22µM*	7%	-18%	-16%	u	u
COCCCN(C(=O)c1cc(-c2ccco2)nc2ccccc12)c1c(N)n(Cc2ccccc2)c(=O)[nH]c1=O	u	x	32µM*	-12%	45µM*	u	19*	6%
CN(CC(=O)Nc1ccc(F)cc1)C(=O)c1cc(-c2ccco2)nc2ccccc12	u	x	18µM*	-14%	-10%[0.501 µM]	40µM*	12*	9%
CCCCN1Cc2c(nc3cc(-c4ccco4)[nH]n3c2=O)C1=O	-17%	10µM*	28µM*	57%	u	u	27*	-26%
CCN=C1S/C(=C\c2ccc(-c3cccc(C(=O)O)c3)o2)C(=O)N1CC	u	20µM*	40µM*	47%	40µM*	u	24*	9%
Oc1ccccc1N=Cc1c(O)ccc2ccccc12	u	-1%	28µM*	-3%	7.9µM*	11µM*	6*	12%
